SW480 rerep: inducers of DNA re-replication in SW480 colon cancer cells; SW480 DNA re-replication, Hoechst DNA content imaging, 48 h; hit rate 1.8% among 340,000; Potency, µM (titrated, usually from 46.1 µM), without a hit: top-dose re-replication activation, actives largely listed as activators; AID 624297; note: % of control where 0% means no effect; nearly all actives have a fitted effect of over 55% in size
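250 cells/well; 23 nL cpd via pin tool; 48 hr, 37 C, 5% CO2; Hoechst 40 min; imager read of total nuclear intensity, ex 405/em 500-530 nm.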
MCF10A rerep: induces DNA re-replication in MCF 10a normal breast cells | MCF 10A DNA re-replication, Hoechst nuclear intensity, 48 h | Potency, µM (series often up to 46.1 µM), inactives show at the top dose activity, positive = re-replication, hits mostly activators | hit rate 2.9% among 350,000 | AID 624296; note: % of control where 0% means no effect; nearly all actives have a fitted effect of over 50% in size
PINK1 modulator: PINK1 expression modulation; PINK1 immunofluorescence, high-content cytometry, 24 h; Potency, µM (highest dose often 76.6 µM), for the others: at the highest dose activation (PINK1 increase), usual class: activators; hit rate 0.2% among 410,000; active = well fitted activation curve with a large enough effect; inconclusive = small, poorly fitted or top-dose-only effect; cell line not stated here; note: % of control where 0% means no effect; nearly all actives have a fitted effect of over 65% in size
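Readout is PINK1 immunofluorescence, quantified alongside mitochondrial, cell and nuclear markers by laser-scanning microplate cytometry. Cells from a stable line were exposed to compound titrations (5 concentrations) for 24 hours, with CCCP controls.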
KB-V1 cytotox: KB-V1 MDR subline cytotoxicity. KB-V1 MDR cells viability, CellTiter-Glo, 72 h. Potency, µM (doses to about 46.1 µM), usual class: cytotoxic. hit rate 3.4% among 400,000. AID 1347076; note: % is set by controls: 0 for no effect and ±100 for the full control effect; nearly all actives have a fitted effect of over 60% in size
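Compound-treated KB-V1 multidrug-resistant cells, 72 h, 37 degrees C; viability by CellTiter-Glo. Fitted qHTS curves give the values.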
KB-3-1 cytotox: kills parental KB-3-1 adenocarcinoma cells; KB-3-1 viability, CellTiter-Glo ATP luminescence, 72 h; Potency, µM (highest dose often 46.1 µM), most hits filed as cytotoxic; hit rate 1.4% among 400,000; AID 1347075; note: % is set by controls: 0 for no effect and ±100 for the full control effect; nearly all actives have a fitted effect of over 60% in size
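Viability of parental KB-3-1 cells, measured by CellTiter-Glo luminescence, followed a 72 h incubation at 37 °C with pinned compounds in phenol-red-free DMEM containing 10% FBS.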
The depositor's hits bear a star; i = inactive; ? = inconclusive; . = no result shown; [ ] = another dose, or the depositor's remark. Compounds with a hit are over-represented: about 6.7% of the library has one in this group of screens. Unless noted, calls come from the whole dose curve; as a rule, active = well fitted curve in the direction sought with a large enough effect; inconclusive = small, poorly fitted or top-dose-only effect, or another doubt; inactive = no such curve, though single readings can be large; an effect the other way counts as inactive or inconclusive. Potency is the fitted concentration of half-maximal effect.

SMILES	SW480 rerep	MCF10A rerep	PINK1 modulator	KB-V1 cytotox	KB-3-1 cytotox
CCNC(=O)/C(C#N)=C/c1c(N(Cc2ccccc2)Cc2ccccc2)nc2ccccn2c1=O	-158%	12%	-3%	2.9µM*	?
COc1cccc(/C=N/n2c(=O)[nH]c3ccccc32)c1OC	4.1µM*	12%	9%	i	i
CCc1cccc(-n2c(=O)c3cccnc3n2CC(=O)Nc2ccc(OC)c(Cl)c2)c1	.	.	-1%	.	.
Cc1cc(=S)c2ccccc2[nH]1	-4%	?	4%	i	?
Cc1c(Cl)cccc1NC(=O)N1CCC(CN2CCCC2)CC1	.	.	0%	.	.
COc1ccc(-c2noc(C3CCCN(S(=O)(=O)c4cccc(Cl)c4)C3)n2)cc1OC (configuration not stated)	2%	?	-1%[38.3 µM]	5.2µM*	?
CCCCN1CC(O)=C(c2nc3ccccc3[nH]2)C1=N	23%	?	7%	i	i
Cc1noc(C)c1C(=O)Nc1sc(C)c(-c2ccccc2)c1C#N	-1%	7%	28µM*	4.1µM*	13µM*
NC(=O)c1cn(-c2ccccc2)nc1-c1cc2ccccc2oc1=O	-6%	7%	3%	i	i
COc1cc2c3c(c1OC)-c1cc4c(cc1CC3(C#N)N(C(=O)c1ccccc1)CC2)OCO4 (configuration not stated)	0%	10%	17%	3.3µM*	i
O=C1C(=O)c2ccccc2C([O-])=C1[n+]1ccccc1	2%	-12%	0%	i	i
Cc1cc(C)c(C(=O)/C=C/C=C/c2ccccc2)c(=O)[nH]1	-1%	?	2%	i	i
COc1cc(CNCc2ccccn2)ccc1OCC(=O)NC(C)(C)C	-7%	0%	1%	21µM*	i
O=C(Nc1cccc(Cl)c1)Nc1sccc1-c1nc2ccccc2s1	18µM*	16µM*	?	?	i
CCOc1ccc(NC(=O)Cn2cnc3c(oc4ccccc43)c2=O)cc1	.	.	1%	i	i
CCOc1cc(S(=O)(=O)N2CCN(S(=O)(=O)CC)CC2)c(OCC)cc1-n1cnnn1	-30%	17%	2%	i	i
COc1ccc2[nH]c(C)c(CCNC(=S)Nc3cccc(C)c3)c2c1	?	-4%	1%	i	i
COc1cccc(/C(O)=C/c2nc3ccc(C(=O)NCCc4ccc(Cl)cc4)cc3[nH]c2=O)c1	12µM*	8.2µM*	1%	?	21µM*
Cn1c(=O)c2c(nc(SCC(=O)NCc3ccc4c(c3)OCO4)n2Cc2ccc(Cl)cc2)n(C)c1=O	14%	16%	5%	4.1µM*	i
COc1cccc(NC(=O)CSc2nc3ncc(Br)cc3[nH]2)c1	-10%	8%	7%	i	i
C=C[C@@H](C)N(Cc1ccc(OC)cc1)S(=O)(=O)N(Cc1ccccc1)[C@H](C=C)C(C)C	-2%	3%	2%	?	?
COc1cccc(CNc2ncnc3sc(C(=O)N4CCOCC4)c(C)c23)c1OC	.	.	0%	.	.
CCc1cc(=O)oc2c3c(cc(OCC(=O)Nc4cccnc4)c12)OC(C)(C)CC3	0%	?	1%	16µM*	i
COc1ccc(-c2cn[nH]c2-c2ccc(OC)cc2O)cc1	?	18%	-1%	i	i
CC(C)COc1ccc(C(=O)Nc2ccccc2[N+](=O)[O-])cc1	?	13µM*	3%	i	i
SMILES	SW480 rerep	MCF10A rerep	PINK1 modulator	KB-V1 cytotox	KB-3-1 cytotox
CCOC(=O)c1c(C)[nH]c(C(=O)NNC(=O)c2ccccc2F)c1C	2%	0%	1%	i	i
Nc1cccc2[nH]c(=O)c3ccccc3c12	15%	4%	-4%	i	?
CSCCC(NS(=O)(=O)c1ccc(C)cc1)C(=O)NCC(C)(C)N1CCOCC1 (configuration not stated)	-9%	0%	0%	i	i
C/C(=N\Nc1nc2ccccc2[nH]1)c1ccc(Cl)s1	1%	?	8%	21µM*	?
CC(C)C(Cl)=NOC(=O)Nc1ccc(S(N)(=O)=O)cc1	?	2.9µM*	-5%	i	i
C=CCN1C(=O)C2C3CC(=O)C(c4ccccc43)C2C1=O (configuration not stated)	5.2µM*	10%	1%	i	i
CCCCC(=O)Nc1cccc(NC(=O)c2ccc(Br)o2)c1	1%	-1%	0%[38.3 µM]	12µM*	i
O=C(CN1c2cccc3cccc(c23)S1(=O)=O)NCCc1ccccc1	5%	11%	3%	21µM*	i
Cc1ccc(-n2nc(C)c3nc(CCC(=O)Nc4cccc(F)c4)c(=O)n(C)c32)cc1	.	.	0%	i	i
Cc1cccc(NC(=O)C2CCN(S(=O)(=O)c3ccc4c(c3)CCCC(=O)N4)CC2)c1	.	.	0%	i	i
Cc1ccc(Sc2ncccc2COC(=O)Nc2ccccc2)cc1	5%	18µM*	5%	i	?
COc1ccc(NC(=O)CSc2nc3sc(C)cc3c(=O)n2C)c(OC)c1	-2%	3%	2%	8.2µM*	i
O=S1(=O)CC(O)C(NCc2cccnc2)C1 (configuration not stated)	2.1µM*	5.2µM*	.	i	i
Cc1ccc(OCC(=O)Nc2cc(-c3nn4c(C)nnc4s3)ccc2C)cc1	-9%	-4%	7%	?	18µM*
COc1ccc(-c2noc(C3CC(=O)N(c4ccc5c(c4)OCCO5)C3)n2)c(OC)c1 (configuration not stated)	.	.	1%	i	i
CCOC(=O)[C@@H]1[C@H]2COc3cc(OC)ccc3[C@H]2N2C(=O)N(c3ccc(C(F)(F)F)cc3)C(=O)[C@]12C	1%	13%	40µM*	?	?
Cc1ccc(C(=O)N(CC(=O)NC2CCCC2)Cc2cccs2)s1	-5%	0%	-3%	5.8µM*	i
O=C(NCc1ccccn1)c1cnn(-c2ncc3c(n2)-c2ccccc2CC3)c1C1CC1	.	.	0%	.	.
Cc1ccccc1NC(=O)Cc1nc(COC(=O)c2ncc(Cl)c(Cl)c2Cl)cs1	6.5µM*	?	1%	i	i
O=C(CCC1N=C2c3ccccc3N=C(SCc3ccc(Cl)cc3)N2C1=O)NCc1ccco1 (configuration not stated)	?	?	2%	6.5µM*	?
CCC(=O)Nc1ccc(-c2nnc3c4ccccc4c(C)nn23)cc1	.	.	1%	.	.

Compound activity (PubChem BioAssay)
